Nine compounds from PubChem BioAssay (NCI) can be followed below.

Each structure is given as a SMILES string. About 79,000 compounds went through this panel and 15% of them were active in at least one assay; those are over-represented in the sample as a whole. Unmarked numbers belong to inactive results. Calls of active or inactive are those of the source. No stated cut-off is given here; in the data, active means growth inhibition above about 70%; inactive means the rest.

Assay [1] in a line: NCI Yeast Anticancer Drug Screen. Data for the rad50 strain (AID 155).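 Further: 0% = growth of vehicle-only cultures of the same strain.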 The settings on record: S. cerevisiae rad50 strain growth inhibition, stronger effect = higher value. An outline of the steps:
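Growth of the mutant yeast was measured after compound exposure and referenced to vehicle-treated cultures.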

A short description of assay [2]: NCI Yeast Anticancer Drug Screen. Data for the mec2-1 strain (AID 157). As to conditions: S. cerevisiae mec2-1 strain, stronger effect = higher value. An outline of the steps: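 Compounds were applied to mec2-1 yeast cells. Their growth was then compared with that of vehicle-treated cultures to give growth inhibition.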
The nature of assay [3]: NCI Yeast Anticancer Drug Screen. Data for the sgs1 mgt1 strain (AID 161).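 Further: 0% = growth of cultures given vehicle only.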 The settings on record: S. cerevisiae sgs1 mgt1 strain, stronger effect = higher value. The method, boiled down:
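Percent growth inhibition was derived by comparing compound-exposed mutant yeast with vehicle-exposed cultures. The strain carries alterations in DNA damage repair.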

Assay [4] can be described thus: NCI Yeast Anticancer Drug Screen. Data for the cln2 rad14 strain (AID 165).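 Further: 0% = growth equal to vehicle treated cultures.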 As to conditions: S. cerevisiae cln2 rad14 strain, stronger effect = higher value. The method, boiled down:
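Strain: cln2 rad14 yeast, altered in cell cycle control and DNA damage repair. Read-out: growth inhibition vs vehicle.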

Assay [5] can be described thus: NCI Yeast Anticancer Drug Screen. Data for the bub3 strain (AID 167). The settings on record: S. cerevisiae bub3 mutant strain, stronger effect = higher value. An outline of the steps:
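Whole-cell yeast assay. The mutant strain was incubated with compounds, and growth inhibition was determined by comparison with vehicle-treated cells.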

The nature of assay [6]: NCI Yeast Anticancer Drug Screen. Data for the mlh1 rad18 strain (AID 175). The settings on record: S. cerevisiae mlh1 rad18 strain growth inhibition, stronger effect = higher value. The method, boiled down:
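A repair-deficient yeast strain is exposed to test compound, and growth is scored relative to vehicle-treated controls.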

Setting [7] is: at 5.0 µM (retest, dose inferred, filed as 0.5).
[8] abbreviates: at 50.0 µM (retest, dose inferred, filed as 5.0).

In the case of `CC(C)c1ccc(CN(CCO)Cc2ccc(C(C)C)cc2)cc1`, the growth inhibition was 7% in assay [1] (setting [7]); 84% (active) in assay [1] (setting [8]); 97.2% (active) in assay [1] (at 50.0 µM); 3% in assay [2] (setting [7]); 88% (active) in assay [2] (setting [8]); 75.6% (active) in assay [2] (at 50.0 µM). Further, the growth inhibition in assay [3] (setting [7]) was 6%; in assay [3] (setting [8]) it was 95% (active); in assay [3] (at 50.0 µM), 97.1% (active); in assay [4] (setting [7]) it was 7%; in assay [4] (setting [8]), 87% (active); in assay [4] (at 50.0 µM), 77.3% (active). Further, the growth inhibition in assay [5] (setting [7]) is 7%; in assay [5] (setting [8]), 97% (active); in assay [5] (at 50.0 µM), 98.6% (active); in assay [6] (setting [7]), 8%; in assay [6] (setting [8]), 91% (active); in assay [6] (at 50.0 µM), 81.8% (active).
Consider `COC1=C2C[C@@H](C)C[C@@H](OC)[C@@H](O)[C@H](C)/C=C(\C)[C@@H](OC(N)=O)[C@H](OC)/C=C\C=C(/C)C(=O)NC(=CC1=O)C2=O`, for which the growth inhibition was 61% in assay [1] (setting [7]); 88% (active) in assay [1] (setting [8]); 85.8% (active) in assay [1] (at 50.0 µM); 81% (active) in assay [2] (setting [7]); 91% (active) in assay [2] (setting [8]); 89.7% (active) in assay [2] (at 50.0 µM). Also, the growth inhibition was 86% (active) in assay [3] (setting [7]); 92% (active) in assay [3] (setting [8]); 91.5% (active) in assay [3] (at 50.0 µM); 56% in assay [4] (setting [7]); 85% (active) in assay [4] (setting [8]); 84.8% (active) in assay [4] (at 50.0 µM). Further, the growth inhibition in assay [6] (setting [7]) is 69%; in assay [6] (setting [8]), 85% (active); in assay [6] (at 50.0 µM) it was 90% (active).
As to `CN(C)CCCN1c2ccc3ccccc3c2Sc2cccc(Cl)c21`, the growth inhibition in assay [1] (setting [7]) is 7%; in assay [1] (setting [8]) it was 99% (active); in assay [1] (at 50.0 µM), 98.3% (active); in assay [2] (setting [7]), 19%; in assay [2] (setting [8]), 99% (active); in assay [2] (at 50.0 µM), 97.3% (active). In addition, the growth inhibition in assay [3] (setting [7]) is -1%; in assay [3] (setting [8]), 99% (active); in assay [3] (at 50.0 µM), 97.9% (active); in assay [4] (setting [7]), 2%; in assay [4] (setting [8]), 99% (active); in assay [4] (at 50.0 µM), 96% (active). The growth inhibition in assay [6] (setting [7]) is 25%; in assay [6] (setting [8]), 99% (active); in assay [6] (at 50.0 µM), 98.2% (active).
In the case of `COC(=O)CCCCCOS(=O)(=O)c1ccc(C)cc1`, the growth inhibition in assay [1] (setting [7]) was 1%; in assay [1] (setting [8]), -5%; in assay [1] (at 50.0 µM), 26.9%; in assay [2] (setting [7]), -3%; in assay [2] (setting [8]), -5%; in assay [2] (at 50.0 µM) it was 16.2%. Also, the growth inhibition is -4% in assay [3] (setting [7]); -3% in assay [3] (setting [8]); 21.9% in assay [3] (at 50.0 µM); -3% in assay [4] (setting [7]); -14% in assay [4] (setting [8]); 84.2% (active) in assay [4] (at 50.0 µM). Also, the growth inhibition in assay [5] (setting [7]) is -1%; in assay [5] (setting [8]), -5%; in assay [5] (at 50.0 µM) it was 1.05%; in assay [6] (setting [7]), -5%; in assay [6] (setting [8]) it was -8%; in assay [6] (at 50.0 µM), 0.7%.
On to `O=C(C(Cl)Cl)N(O)c1ccccc1OCc1ccccc1`, for which the growth inhibition was 10% in assay [1] (setting [7]); 52% in assay [1] (setting [8]); 72.2% (active) in assay [1] (at 50.0 µM); 9% in assay [2] (setting [7]); 73% (active) in assay [2] (setting [8]); 41.9% in assay [2] (at 50.0 µM). The growth inhibition was 8% in assay [3] (setting [7]); 94% (active) in assay [3] (setting [8]); 90% (active) in assay [3] (at 50.0 µM); 6% in assay [4] (setting [7]); 27% in assay [4] (setting [8]); 34.4% in assay [4] (at 50.0 µM). For the same compound, the growth inhibition was 2% in assay [5] (setting [7]); 67% in assay [5] (setting [8]); 62.4% in assay [5] (at 50.0 µM); 56% in assay [6] (setting [7]); 95% (active) in assay [6] (setting [8]); 89% (active) in assay [6] (at 50.0 µM).
Turning to `COc1ccc(N=Nc2ccc(O)cc2)cc1`, the growth inhibition in assay [1] (setting [7]) was 7%; in assay [1] (setting [8]), 40%; in assay [1] (at 50.0 µM), 96.5% (active); in assay [2] (setting [7]), -5%; in assay [2] (setting [8]), 62%; in assay [2] (at 50.0 µM), 96% (active). For the same compound, the growth inhibition in assay [3] (setting [7]) is 2%; in assay [3] (setting [8]), 16%; in assay [3] (at 50.0 µM), 97.5% (active); in assay [4] (setting [7]), 7%; in assay [4] (setting [8]), 59%; in assay [4] (at 50.0 µM), 92% (active). In addition, the growth inhibition in assay [5] (setting [7]) is -22%; in assay [5] (setting [8]) it was 88% (active); in assay [5] (at 50.0 µM), 96.4% (active); in assay [6] (setting [7]) it was 8%; in assay [6] (setting [8]) it was 65%; in assay [6] (at 50.0 µM) it was 97% (active).
For `O=[N+]([O-])c1ccc2c(c1)/C(=N/O)c1ccccc1-2`, the growth inhibition was 21% in assay [1] (setting [7]); 49% in assay [1] (setting [8]); 88.3% (active) in assay [1] (at 50.0 µM); 0% in assay [2] (setting [7]); 7% in assay [2] (setting [8]); 28.4% in assay [2] (at 50.0 µM). Besides, the growth inhibition in assay [3] (setting [7]) was 4%; in assay [3] (setting [8]), 20%; in assay [3] (at 50.0 µM), 70%; in assay [5] (setting [7]), 8%; in assay [5] (setting [8]) it was 29%; in assay [5] (at 50.0 µM), 18.8%. For the same compound, the growth inhibition was 19% in assay [6] (setting [7]), 38% in assay [6] (setting [8]) and 81% (active) in assay [6] (at 50.0 µM).
As to `CCCCCCCCCCCCCCCCCC(=O)Nc1ccn(C2OC(CO)C(O)C2O)c(=O)n1` (stereo not given), the growth inhibition was 19% in assay [1] (setting [7]); 4% in assay [1] (setting [8]); 75.2% (active) in assay [1] (at 50.0 µM); 9% in assay [2] (setting [7]); 15% in assay [2] (setting [8]); 83.6% (active) in assay [2] (at 50.0 µM). Also, the growth inhibition was 43% in assay [3] (setting [7]); 41% in assay [3] (setting [8]); 67.8% in assay [3] (at 50.0 µM); 40% in assay [4] (setting [7]); 45% in assay [4] (setting [8]); 80.2% (active) in assay [4] (at 50.0 µM). Further, the growth inhibition is 48% in assay [5] (setting [7]); 43% in assay [5] (setting [8]); 82.3% (active) in assay [5] (at 50.0 µM); 15% in assay [6] (setting [7]); 4% in assay [6] (setting [8]); 82.8% (active) in assay [6] (at 50.0 µM).
`CC1=C(C#N)C(=O)N(C)C(=O)C1(Cl)Cl`: the growth inhibition in assay [1] (setting [7]) is -2%; in assay [1] (setting [8]) it was -12%; in assay [1] (at 50.0 µM) it was -1.3%; in assay [2] (setting [7]), 0%; in assay [2] (setting [8]), -2%; in assay [2] (at 50.0 µM) it was -8.1%. Moreover, the growth inhibition in assay [3] (setting [7]) was 1%; in assay [3] (setting [8]), -3%; in assay [3] (at 50.0 µM) it was -7.45%; in assay [5] (setting [7]) it was 3%; in assay [5] (setting [8]), 4%; in assay [5] (at 50.0 µM), 5.05%. Also, the growth inhibition is 1% in assay [6] (setting [7]), -3% in assay [6] (setting [8]) and 9.45% in assay [6] (at 50.0 µM).
